Test results taken from PMC4336329 (PLoS ONE, 2015).
Hit rate of the full screen: of about 310,000 compounds, about 14,000 (4.5%) showed an effect of 50% or more. Effects have a minus sign here. This is one part of a sample in which strong results are shown more often than they occur.

Molecular target: human ether-à-go-go-related gene (hERG) potassium channel (human, UniProt Q12809)
Experiment: primary screen, population patch clamp on CHO cells stably expressing hERG; higher = less effect of the substance
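Note: peak tail current of the secondary pulse compared with the same well before compound.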

Chain of human ether-à-go-go-related gene (hERG) potassium channel (Q12809 whole entry, looked up): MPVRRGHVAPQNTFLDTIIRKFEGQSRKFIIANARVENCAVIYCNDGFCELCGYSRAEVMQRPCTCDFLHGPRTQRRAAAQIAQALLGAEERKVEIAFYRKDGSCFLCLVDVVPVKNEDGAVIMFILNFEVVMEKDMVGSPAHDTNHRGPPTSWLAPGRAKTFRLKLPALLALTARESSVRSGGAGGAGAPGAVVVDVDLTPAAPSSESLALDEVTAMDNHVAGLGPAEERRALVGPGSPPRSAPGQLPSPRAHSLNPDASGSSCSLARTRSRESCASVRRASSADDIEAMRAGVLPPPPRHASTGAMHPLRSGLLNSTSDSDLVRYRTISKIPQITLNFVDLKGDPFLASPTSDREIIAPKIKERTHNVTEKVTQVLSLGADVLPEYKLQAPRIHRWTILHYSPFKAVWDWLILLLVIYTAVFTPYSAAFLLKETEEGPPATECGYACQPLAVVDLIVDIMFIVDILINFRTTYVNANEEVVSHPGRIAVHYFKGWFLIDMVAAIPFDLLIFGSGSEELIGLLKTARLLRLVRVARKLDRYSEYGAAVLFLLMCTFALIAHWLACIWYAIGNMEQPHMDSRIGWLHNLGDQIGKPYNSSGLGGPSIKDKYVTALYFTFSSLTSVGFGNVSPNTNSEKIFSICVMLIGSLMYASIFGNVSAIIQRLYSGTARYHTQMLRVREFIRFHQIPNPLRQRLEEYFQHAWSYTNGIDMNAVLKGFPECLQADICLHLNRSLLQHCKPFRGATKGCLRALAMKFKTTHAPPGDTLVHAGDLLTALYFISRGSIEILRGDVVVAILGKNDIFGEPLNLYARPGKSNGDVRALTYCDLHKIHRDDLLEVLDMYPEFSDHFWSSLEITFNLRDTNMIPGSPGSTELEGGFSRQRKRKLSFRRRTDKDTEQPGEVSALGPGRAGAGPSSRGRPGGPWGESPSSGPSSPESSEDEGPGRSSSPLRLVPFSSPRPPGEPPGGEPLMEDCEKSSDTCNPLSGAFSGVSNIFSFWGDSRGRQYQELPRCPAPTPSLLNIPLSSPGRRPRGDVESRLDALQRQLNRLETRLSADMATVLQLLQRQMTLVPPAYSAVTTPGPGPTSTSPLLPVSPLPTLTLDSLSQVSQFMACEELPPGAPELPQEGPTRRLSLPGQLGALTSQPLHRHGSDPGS

Row | Structure (SMILES) | hERG current change (%, negative = inhibition) at 10uM
1 | CCN(CC)CCN1C(=O)c2ccccc2NC1c1ccc(Br)cc1 (centres unmarked) | -85.7%
2 | CCOc1cccc(CNCCc2c(C)[nH]c3ccc(OC(F)(F)F)cc23)c1O.O=C(O)C(=O)O | -51.9%
3 | CCc1ccc(Nc2nnc(SCc3cc(=O)n4ccsc4n3)s2)cc1 | -11.5%
4 | CN(Cc1ccc(Br)cc1)CC(O)COc1cccc(Br)c1 (centres unmarked) | -28.5%
5 | CSc1ccc(CNC(=O)C(C)n2nc(C)c3c(C)n(-c4ccccc4)nc3c2=O)cc1 (centres unmarked) | -38.2%
6 | Cc1cc(N2CCOCC2)n2nc(C)c(-c3ccc(Cl)cc3)c2n1 | 8.58%
7 | CCS(=O)(=O)NC(C)C(c1cccs1)N1CCN(c2ccc(F)cc2)CC1 (centres unmarked) | -8.13%
8 | CCCN1CCN(CCCNC(=O)Cn2nc(-c3ccc(Cl)cc3)ccc2=O)CC1 | -50.8%
9 | Cc1cccc(CN2CCN(Cc3cccc4nonc34)CC2CCO)n1 (centres unmarked) | -24.1%
10 | c1ccc(-c2oc3ncnc(NCCCn4ccnc4)c3c2-c2ccccc2)cc1 | -69.9%
11 | COC(=O)C1=C(C)Nc2ncnn2C1c1cccnc1 (centres unmarked) | 2.93%
12 | Cc1ccc(NN2C(=O)C=C(c3ccc(Cl)cc3)C2=O)cc1 | 13.9%
13 | COc1ccc(-c2nnc(SCC#N)o2)cc1 | 11.3%
14 | Cc1ccc(NC(=O)C(=S)NCc2ccco2)cc1 | 7.1%
15 | CCOc1ccc(NC(=O)C(C)Sc2nccn2C)cc1 (centres unmarked) | 6.78%
16 | Cc1nn(Cc2ccc(Cl)cc2Cl)c(C)c1NC(=O)Cn1nc([N+](=O)[O-])c(Cl)c1C | 1.33%
17 | Cn1c(=O)c2c(nc(N/N=C/c3cccnc3)n2Cc2ccccc2)n(C)c1=O | -51.2%
18 | Cc1c(C(=O)NC2CCCCC2)sc2ncnc(N3CCN(c4ccccc4)CC3)c12 | 13.7%
19 | CC(C)(C)C(=O)Nc1cc(NC(=O)C(C)(C)C)cc(C(=O)NNC(=O)c2ccncc2)c1 | 16.5%
20 | O=C(c1ccc(N2CCCC2=O)cc1)N1CCN(c2ccccc2Cl)CC1 | -12.1%

Row | Structure (SMILES) | hERG current change (%, negative = inhibition) at 10uM
21 | Cc1nnc(SCC(=O)NC(=O)NCc2ccco2)n1Cc1ccccc1 | -6.26%
22 | COc1ccccc1N1CCN(S(=O)(=O)c2ccc3c(c2)oc(=O)n3C)CC1 | 26%
23 | CC(C)N(Cc1nc(-c2ccccc2)no1)C(=O)c1ccc(Br)o1 | -18.8%
24 | CCCCCCCNC(=O)C1(CC2CC(c3ccccc3)=NO2)CCNCC1 (centres unmarked) | -58.8%
25 | COCCNC(=O)c1cc2c(s1)-c1ccc(Cl)cc1SC2 | -5%
26 | CC(=O)Nc1nc(C)c(Cc2ccccc2)c(=O)[nH]1 | -1.04%
27 | CCc1cccc(C)c1NC(=O)CSc1nc(-c2ccccc2F)nc2nc[nH]c12 | 3.31%
28 | Cc1ccc2nc(-c3ccc(N4C(=NC(=O)CCC(=O)O)SC5CS(=O)(=O)CC54)cc3)sc2c1 (centres unmarked) | -19.3%
29 | COc1cc(OC)cc(-c2cc3nc(C)c(CCC(=O)O)c(C)n3n2)c1 | 26%
30 | CC(C)CCCC(C)NC(=O)c1cc(S(=O)(=O)N2CCCCC2)ccc1N1CCOCC1 (centres unmarked) | -36.8%
31 | O=S(=O)(c1ccccc1)c1nc(-c2ccccc2)oc1NCc1cccnc1 | 8.28%
32 | O=C(CSc1oc(-c2ccco2)nc1S(=O)(=O)c1ccc(Cl)cc1)NCC1CCCO1 (centres unmarked) | -41.3%
33 | Cc1ccccc1C(=O)Nc1ccnn1C1CCN(CCCc2ccccc2)CC1 | -78.4%
34 | Cc1ccc(CNC(=O)CN2C(=O)NC3(CC(C)CC(C)(C)C3)C2=O)cc1 (centres unmarked) | -3.14%
35 | O=C(/C=C/c1ccc([N+](=O)[O-])s1)N1CCN(c2ccccc2)CC1 | -37%
36 | Cc1ccc(-c2noc(CN(C)C(=O)c3ccc(Br)o3)n2)cc1 | -18.7%
37 | O=C(COC(=O)C1(c2ccc(F)cc2)CCCC1)NC1CC1 | 0.676%
38 | CC/C(=N\O)c1ccc(OC)c(OC)c1 | 21.1%
39 | Clc1ccc(OCCN2CCOCC2)cc1 | 17%
40 | Cn1c(CN2CCN(C(=O)c3ccco3)CC2)nc2cc([N+](=O)[O-])ccc21 | -60%

Row | Structure (SMILES) | hERG current change (%, negative = inhibition) at 10uM
41 | COc1ccc(C2=CC3=C(Br)C(=O)C(C)(O)C(=O)C3=CO2)cc1 (centres unmarked) | 11.9%
42 | O=C(Nc1cccnc1)c1cc2cc(Br)ccc2o1 | 8.93%
43 | CCOC(=O)c1cnc2c(OC)cccc2c1Nc1ccc2c(c1)OCCO2 | -56.3%
44 | COc1cc(N2C(=O)CC3(CCCC3)CC2=O)cc(OC)c1OC | 4.04%
45 | CC1(C)Oc2ccc3ccc(=O)oc3c2/C(=C/NCCO)C1=O | 5.11%
46 | CCCCCCCNC(=O)C1(CC2CC(c3cccc(Br)c3)=NO2)CCN(C(=O)Cc2ccc(F)cc2)CC1 (centres unmarked) | -7.08%
47 | CCOC(=O)c1ccc(Oc2c(C)oc3cc(OS(C)(=O)=O)ccc3c2=O)cc1 | -66%
48 | Cc1cc(C)nc(-n2nc(C)cc2NC(=O)CNC(C)c2ccccc2)n1 (centres unmarked) | -62.2%
49 | Cc1cc(N2CCCC2)nc2ccccc12 | -41.2%
50 | Cc1c(CCOC(=O)C23CC4CC(CC(C)(C4)C2)C3)sc[n+]1Cc1ccccc1.[Cl-] | -34.5%
51 | CSCCC(NC(=O)c1ccco1)C(=O)N(C)CC(=O)Nc1c(Cl)cccc1Cl (centres unmarked) | 11.8%
52 | O=C1/C(=C/c2cccs2)SC(=S)N1N1CCOCC1 | 5.26%
53 | Cc1c(Cl)c([N+](=O)[O-])nn1CCCC(=O)Nc1c(Cl)cccc1Cl | -8.29%
54 | Cc1cccc(OCC(=O)N2CCN(C(=O)c3cccs3)CC2)c1 | -7.23%
55 | CCCCCCCSc1cc(OC)c(CCN(C)C)cc1OC.O=C(O)/C=C\C(=O)O | -64.3%
56 | COc1cccc(-c2nnc(SCC(=O)OC(C)C)n2Cc2ccco2)c1 | -15.3%
57 | CCC(CC)N1CCN(CCc2ccccc2)C(CCO)C1 (centres unmarked) | -19%
58 | CC(C)/C=C/C(=O)N1CCC(N2CCC(C(=O)N3CCOCC3)CC2)CC1 | 11%
59 | CCOC(=O)c1c(NC(=O)c2cccs2)sc(C(=O)N(C)C)c1C | -10.9%
